Laboratory results as given in PubChem BioAssay (NCATS).
Inconclusive results are not listed. Activity calls are given as the source filed them. Calls come from the whole dose curve; as a rule, active = well fitted curve in the direction sought with a large enough effect; inconclusive = small, poorly fitted or top-dose-only effect, or another doubt; inactive = no such curve, though single readings can be large; an effect the other way counts as inactive or inconclusive.

Legend:
[1] = molecular target: Rap guanine nucleotide exchange factor 3 (Homo sapiens) (UniProt O95398); test: Confirmatory qHTS for antagonist of cAMP-regulated guanine nucleotide exchange factor 3 (EPAC1) (AID 1645880); details: EPAC1 Rap1B-BODIPY-GDP exchange, fluorescence; activity, negative = inhibition: at 115 µM (top of the series); note: nearly all actives have a fitted effect of over 55% in size; note: potency is the fitted concentration of half-maximal effect;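 for activity, negative = inhibition: plate controls were DMSO only for no effect and full effect of the ATA control for full effect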
In short: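 Released BODIPY-GDP fluoresces less than Rap1-bound BODIPY-GDP; the signal is followed at 480/540 nm at 5-min intervals over 30 min, after 5 min at room temperature. Reactions contain 100 nM EPAC1, 250 nM RAP1B-BODIPY-GDP and 50 uM GDP; results are normalized to ATA and DMSO.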

[2] = molecular target: Rap guanine nucleotide exchange factor 3 (Homo sapiens) (UniProt O95398); test: Confirmatory qHTS for agonist of cAMP-regulated guanine nucleotide exchange factor 3 (EPAC1) (AID 1645881);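 note: EPAC1 catalysed release of BODIPY-GDP from Rap1B seen as fluorescence loss; 100% = effect of cAMP agonist control; nearly all actives have a fitted effect of over 75% in size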
[3] = molecular target: Rap guanine nucleotide exchange factor 4 (Homo sapiens) (UniProt Q8WZA2); test: Confirmatory qHTS for agonist of cAMP-regulated guanine nucleotide exchange factor 4 (EPAC2) (AID 1645884);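 note: nucleotide exchange releases bodipy-GDP from Rap1 and this lowers its fluorescence; % is set by controls: 0 for no effect and ±100 for the full control effect; nearly all actives have a fitted effect of over 65% in size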
[4] = molecular target: Rap guanine nucleotide exchange factor 3 (Homo sapiens) (UniProt O95398); test: Counterscreen qHTS for antagonist of cAMP-regulated guanine nucleotide exchange factor 3 (EPAC1) (AID 1645888); note: % of control where 0% means no effect
In short: (§1)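 Measured: fluorescence of BODIPY-GDP bound to Rap1B, which falls as exchange proceeds. Conditions include 50 uM competing GDP, 5 and 30 min reads, and a later cAMP challenge for antagonist detection.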

[5] = molecular target: Rap guanine nucleotide exchange factor 3 (Homo sapiens) (UniProt O95398); test: Counterscreen qHTS for agonist of cAMP-regulated guanine nucleotide exchange factor 3 (EPAC1) (AID 1645889); note: nearly all actives have a fitted effect of over 40% in size; note: potency is the fitted concentration of half-maximal effect; for activation: % of control where 0% means no effect
In short: as §1

Sequence of Rap guanine nucleotide exchange factor 3 (Homo sapiens) (O95398 whole entry, looked up): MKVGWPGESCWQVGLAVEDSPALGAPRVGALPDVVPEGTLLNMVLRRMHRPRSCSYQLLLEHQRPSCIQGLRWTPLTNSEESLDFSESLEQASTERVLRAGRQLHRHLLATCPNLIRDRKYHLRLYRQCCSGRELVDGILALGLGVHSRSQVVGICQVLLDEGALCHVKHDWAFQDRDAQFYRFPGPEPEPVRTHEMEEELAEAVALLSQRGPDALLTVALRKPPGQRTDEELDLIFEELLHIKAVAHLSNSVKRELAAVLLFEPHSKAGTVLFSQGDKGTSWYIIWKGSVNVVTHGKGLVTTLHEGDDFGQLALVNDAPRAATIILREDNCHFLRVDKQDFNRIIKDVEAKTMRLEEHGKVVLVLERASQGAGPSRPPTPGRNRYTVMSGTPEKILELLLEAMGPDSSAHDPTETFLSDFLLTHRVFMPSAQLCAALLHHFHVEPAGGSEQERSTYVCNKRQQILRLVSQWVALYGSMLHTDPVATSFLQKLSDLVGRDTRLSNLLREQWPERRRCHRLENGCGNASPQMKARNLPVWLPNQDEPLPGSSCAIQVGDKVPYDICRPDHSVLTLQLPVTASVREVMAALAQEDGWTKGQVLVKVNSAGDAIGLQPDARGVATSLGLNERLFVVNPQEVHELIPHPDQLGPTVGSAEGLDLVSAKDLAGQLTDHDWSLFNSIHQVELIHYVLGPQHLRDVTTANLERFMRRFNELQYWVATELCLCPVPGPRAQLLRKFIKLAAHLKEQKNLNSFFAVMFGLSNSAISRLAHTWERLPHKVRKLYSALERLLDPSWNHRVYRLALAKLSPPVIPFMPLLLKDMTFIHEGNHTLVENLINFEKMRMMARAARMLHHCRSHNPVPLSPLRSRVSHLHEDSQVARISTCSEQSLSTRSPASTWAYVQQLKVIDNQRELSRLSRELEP
Sequence of Rap guanine nucleotide exchange factor 4 (Homo sapiens) (Q8WZA2 whole entry, looked up): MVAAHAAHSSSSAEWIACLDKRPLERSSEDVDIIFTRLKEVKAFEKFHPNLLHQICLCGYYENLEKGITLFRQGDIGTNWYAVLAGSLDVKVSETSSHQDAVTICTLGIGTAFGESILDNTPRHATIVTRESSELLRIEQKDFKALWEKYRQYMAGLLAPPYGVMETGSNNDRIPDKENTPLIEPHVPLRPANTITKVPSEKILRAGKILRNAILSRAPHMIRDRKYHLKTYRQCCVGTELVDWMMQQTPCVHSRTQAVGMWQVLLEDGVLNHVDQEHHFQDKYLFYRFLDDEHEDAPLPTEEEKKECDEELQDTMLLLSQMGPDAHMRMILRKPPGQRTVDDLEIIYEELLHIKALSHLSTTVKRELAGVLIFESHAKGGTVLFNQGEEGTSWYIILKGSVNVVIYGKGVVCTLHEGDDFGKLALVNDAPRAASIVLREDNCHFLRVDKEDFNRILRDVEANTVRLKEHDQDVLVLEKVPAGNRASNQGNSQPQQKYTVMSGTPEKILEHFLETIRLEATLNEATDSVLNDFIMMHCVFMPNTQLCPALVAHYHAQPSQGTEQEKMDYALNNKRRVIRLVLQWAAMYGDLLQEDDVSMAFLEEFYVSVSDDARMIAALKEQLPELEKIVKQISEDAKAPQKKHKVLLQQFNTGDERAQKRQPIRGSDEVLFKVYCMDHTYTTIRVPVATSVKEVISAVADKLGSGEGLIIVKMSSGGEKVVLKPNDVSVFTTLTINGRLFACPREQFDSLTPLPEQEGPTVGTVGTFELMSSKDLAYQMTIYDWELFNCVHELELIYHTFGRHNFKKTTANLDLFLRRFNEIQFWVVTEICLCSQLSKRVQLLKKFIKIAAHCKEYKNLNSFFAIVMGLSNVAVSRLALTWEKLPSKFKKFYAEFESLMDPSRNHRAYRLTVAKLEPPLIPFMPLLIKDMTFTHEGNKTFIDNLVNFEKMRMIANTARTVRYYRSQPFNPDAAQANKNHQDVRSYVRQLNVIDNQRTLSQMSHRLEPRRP

Cc1noc(C)c1C(=O)N(CC(C)C)c1nc2ccccc2s1
inactive: Potency [1] | Potency [2] | Potency [3] | Potency [4] | Potency [5]

Cc1cccc(C)c1OCC(=O)Nc1ccccc1N1CCCCC1
inactive: Potency [1] | Potency [2] | Potency [3] | Potency [4] | Potency [5]

CCC(=O)N1N=C(c2ccc(Cl)cc2)CC1c1ccco1 (stereo not given)
inactive: Potency [1] | Potency [2] | Potency [3] | Potency [4] | Potency [5]

CCOC(=O)c1cc2c(ccn2C)n1Cc1ccccc1Cl
inactive: Potency [1] | Potency [2] | Potency [3] | Potency [4] | Potency [5]

CC(C)(C(=O)N1CCC1(C)C(=O)NS(=O)(=O)c1cccc(Cl)c1)c1ccccc1 (stereo not given)
inactive: Potency [2] | Potency [3] | Potency [4] | Potency [5]
active: Potency [1] 75.7 µM

O=C(c1ccc(CN2CCc3ccccc3C2)cc1)N1CCCCC1
inactive: Potency [1] | Potency [2] | Potency [3] | Potency [4] | Potency [5]

Cc1noc(C)c1COc1ccccc1C(=O)NCCc1ccc(Cl)cc1
inactive: Potency [1] | Potency [2] | Potency [3] | Potency [4] | Potency [5]

Cc1ccc(S(=O)(=O)NCc2ccccc2)cc1C(=O)N1CCCC(C(F)(F)F)C1 (stereo not given)
inactive: Potency [1] | Potency [2] | Potency [3] | Potency [4] | Potency [5]

CC1(C)c2ccccc2N(CC(N)=O)C12C=Cc1ccccc1O2 (stereo not given)
inactive: Potency [1] | Potency [2] | activation [3] -0.49% [at 17.1 µM, percent relative to cAMP agonist control] | activity change, negative = inhibition [4] 6.74% [at 30.8 µM] | activation [5] 10.1% [at 30.8 µM]

COC(=O)c1cn(C(=O)c2ccccc2Cl)c2ccccc12
inactive: Potency [1] | Potency [2] | activation [3] 7.27% [at 17.1 µM, percent relative to cAMP agonist control] | activity change, negative = inhibition [4] -1.26% [at 30.8 µM] | activation [5] 20.7% [at 30.8 µM]

Cc1onc(-c2c(Cl)cccc2Cl)c1C(=O)c1ccc(F)cc1
inactive: Potency [1] | Potency [2] | Potency [3] | Potency [4] | Potency [5]

Cc1nnc(SCc2ccccc2CSc2nnc(C)s2)s1
inactive: Potency [1] | Potency [2] | Potency [3] | Potency [4] | Potency [5]

Nc1nnc(CC(=O)N/N=C/c2cc([N+](=O)[O-])cc(Br)c2O)s1
active: Potency [1] 10.7 µM
inactive: Potency [2] | Potency [3] | Potency [4] | Potency [5]

CC(=O)c1c(-c2ccccc2)c2cc(Cl)ccc2n(C)c1=O
inactive: Potency [1] | Potency [2] | activation [3] -9.72% [at 17.1 µM, percent relative to cAMP agonist control] | activity change, negative = inhibition [4] -1.67% [at 30.8 µM] | activation [5] 9.36% [at 30.8 µM]

COc1cccc(-c2nc(CS(=O)(=O)CC(=O)N3CCN(C)CC3)c(C)o2)c1
inactive: Potency [1] | Potency [2] | Potency [3] | Potency [4] | Potency [5]

CNC(=O)c1ccc2snnc2c1
inactive: Potency [1] | Potency [2] | Potency [3] | Potency [4] | Potency [5]

O=C(c1ccco1)N(Cc1ccccc1)c1cccc([N+](=O)[O-])c1
inactive: Potency [1] | Potency [2] | Potency [3] | Potency [4] | Potency [5]

CNc1nc(C)cc(C)c1S(=O)(=O)c1ccc(C)cc1
inactive: Potency [1] | Potency [2] | activation [3] 6.77% [at 17.1 µM, percent relative to cAMP agonist control] | activity change, negative = inhibition [4] -11.2% [at 30.8 µM] | activation [5] 14.5% [at 30.8 µM]

O=C1CCc2cc(S(=O)(=O)NCc3ccc(F)cc3)cc3c2N1CC3
inactive: Potency [1] | Potency [2] | Potency [3] | Potency [4] | Potency [5]

Cc1ccc2oc(C(=O)N3CCCCCC3)c(C)c2c1
inactive: Potency [1] | Potency [2] | Potency [3] | Potency [4] | Potency [5]

COc1ccc(OC)c(C(C[N+](=O)[O-])c2c(C)cc3ccccn23)c1 (stereo not given)
inactive: Potency [1] | Potency [2] | Potency [3] | Potency [4] | Potency [5]

Nc1nc(C(c2ccccc2)c2ccccc2)cs1
inactive: Potency [1] | Potency [2] | Potency [3] | Potency [4] | Potency [5]

COc1c(S(=O)(=O)N2CCCC2)ccc(Cl)c1Cl
inactive: Potency [1] | Potency [2] | activation [3] 4.79% [at 17.1 µM, percent relative to cAMP agonist control] | activity change, negative = inhibition [4] -12% [at 30.8 µM] | activation [5] 23.7% [at 30.8 µM]

O=C(C1CC1)N1c2ccccc2Sc2ccccc21
inactive: Potency [1] | Potency [2] | Potency [3] | Potency [4] | Potency [5]

O=C1C=CC(=O)c2c(O)c(N3CCN(CCO)CC3)c(Cl)c(O)c21
inactive: Potency [2] | Potency [3] | Potency [4] | Potency [5]
active: Potency [1] 37.9 µM

Cc1ccc(S(=O)(=O)NN2C(=O)/C(=C/c3cccc(F)c3)SC2=S)cc1
active: Potency [1] 23.9 µM
inactive: Potency [2] | Potency [3] | Potency [4] | Potency [5]

CNC(=O)CSc1nc2ccccc2c(=O)n1-c1cc(OC)ccc1OC
inactive: Potency [1] | Potency [2] | activation [3] -3% [at 17.1 µM, percent relative to cAMP agonist control] | activity change, negative = inhibition [4] -17.1% [at 30.8 µM] | activation [5] 5.72% [at 30.8 µM]

O=C(/C=C/c1ccco1)N1CCCC(c2ccccc2)C1 (stereo not given)
active: Potency [1] 67.5 µM
inactive: Potency [2] | Potency [3] | Potency [4] | Potency [5]

COc1ccc(OC)c(NC(=O)C2(C)CCN2Cc2ccsc2)c1 (stereo not given)
inactive: Potency [1] | Potency [2] | Potency [3] | Potency [4] | Potency [5]

COc1ccc(N2C(=O)CSC2c2cccc(F)c2)c(OC)c1 (stereo not given)
inactive: Potency [1] | Potency [2] | activation [3] 2.35% [at 17.1 µM, percent relative to cAMP agonist control] | activity change, negative = inhibition [4] -18.3% [at 30.8 µM] | activation [5] 1.09% [at 30.8 µM]

CS/C(Nc1cc(Cl)ccc1Cl)=C(/C#N)C(=O)c1ccco1
inactive: Potency [2] | Potency [3] | Potency [4] | Potency [5]
active: Potency [1] 67.5 µM

O=S(=O)(O)c1cc(O)c2cc(Nc3ccccc3)ccc2c1
inactive: Potency [2] | Potency [3] | Potency [4] | Potency [5]
active: Potency [1] 37.9 µM

Cc1cc2ccccc2cc1C(=O)c1ccccc1
inactive: Potency [1] | Potency [2] | activation [3] 3.89% [at 17.1 µM, percent relative to cAMP agonist control] | activity change, negative = inhibition [4] -19.3% [at 30.8 µM] | activation [5] 5.51% [at 30.8 µM]

CCOC(=O)C1CCCN(C(=O)c2cc(-c3ccco3)nc3ccccc23)C1 (stereo not given)
active: Potency [1] 15.1 µM
inactive: Potency [2] | Potency [3] | Potency [4] | Potency [5]

CC1CN(C(=O)CCC(=O)NCc2ccc(F)cc2)c2ccccc2S1 (stereo not given)
inactive: Potency [1] | Potency [2] | activation [3] -4.63% [at 17.1 µM, percent relative to cAMP agonist control] | activity change, negative = inhibition [4] -2.67% [at 30.8 µM] | activation [5] 31.5% [at 30.8 µM]

CC(=O)OC1CSC2c3ccccc3C(=O)N2Cc2sccc21 (stereo not given)
inactive: Potency [1] | Potency [2] | Potency [3] | Potency [4] | Potency [5]

Cc1ccc2nc(N3C(=O)C(O)=C(C(=O)c4ccc(C)o4)C3c3ccc(O)cc3)sc2c1 (stereo not given)
active: Potency [1] 37.9 µM
inactive: Potency [2] | Potency [3] | Potency [4] | Potency [5]

C=CCn1c(Cc2ccccc2)nc2c(cnn2-c2ccccc2)c1=O
inactive: Potency [1] | Potency [2] | Potency [3] | Potency [4] | Potency [5]

CCCNC(=O)Cn1c(=O)/c(=C/c2ccc(-c3ccc([N+](=O)[O-])cc3)o2)s/c1=C\C(=O)C(C)(C)C
active: Potency [1] 37.9 µM | Potency [5] 5.01 µM
inactive: Potency [2] | Potency [3] | Potency [4]

COc1cc(C(=O)c2ccccc2)c([N+](=O)[O-])cc1OC
inactive: Potency [1] | Potency [2] | Potency [3] | Potency [4] | Potency [5]

COc1ccccc1C(=O)C1CCCN(C(=O)c2ccc3c(c2)OCCO3)C1 (stereo not given)
inactive: Potency [1] | Potency [2] | Potency [3] | Potency [4] | Potency [5]

O=C(O)c1ccccc1-c1ccccc1C(=O)Nc1ccc2c(c1)oc(=O)c1ccccc12
active: Potency [1] 75.7 µM
inactive: Potency [2] | Potency [3] | Potency [4] | Potency [5]

O=C(CN1C(=O)NC2(CCCC2)C1=O)Nc1nc2c(F)cc(F)cc2s1
inactive: Potency [1] | Potency [2] | Potency [3] | Potency [4] | Potency [5]

COCCn1c(SCc2ccccc2F)nc2ccccc2c1=O
inactive: Potency [1] | Potency [2] | activation [3] 4.59% [at 17.1 µM, percent relative to cAMP agonist control] | activity change, negative = inhibition [4] -6.24% [at 30.8 µM] | activation [5] 12.3% [at 30.8 µM]

CCOC(=O)C1=C(N)c2ccccc2CC1C1CCCC1 (stereo not given)
inactive: Potency [1] | Potency [2] | Potency [3] | Potency [4] | Potency [5]

CS(=O)(=O)c1ccc2c(c1)SC1=NC(=O)/C(=C/c3ccco3)C(=N)N12
inactive: Potency [2] | Potency [3] | Potency [4] | Potency [5]
active: Potency [1] 12 µM

Cc1ccc(N2CC(c3nc4ccccc4[nH]3)CC2=O)c(C)c1 (stereo not given)
inactive: Potency [1] | Potency [2] | Potency [3] | Potency [4] | Potency [5]

COc1ccccc1Oc1ncnc2c1oc1ccccc12
inactive: Potency [1] | Potency [2] | activation [3] -4.43% [at 17.1 µM, percent relative to cAMP agonist control] | activity change, negative = inhibition [4] 7.03% [at 30.8 µM] | activation [5] 5.04% [at 30.8 µM]

Cc1nnc(SCC(=O)Nc2sccc2C#N)s1
active: Potency [5] 0.0178 µM
inactive: Potency [1] | Potency [2] | Potency [3] | Potency [4]

O=C1CC(=O)Nc2cc(S(=O)(=O)Nc3ccc(Cl)c(C(F)(F)F)c3)ccc2N1
inactive: Potency [1] | Potency [2] | Potency [3] | Potency [4] | Potency [5]
